High-throughput results from PubChem BioAssay.
Sampled rows, rich in hits. Any-hit rate of the full collection: about 6.2%.
KB-3-1 cytotox: kills parental KB-3-1 adenocarcinoma cells | KB-3-1 viability, CellTiter-Glo ATP luminescence, 72 h | Potency, µM (series often up to 46.1 µM), actives largely listed as cytotoxic | hit rate 1.4% among 400,000; also: nearly all actives have a fitted effect of over 60% in size
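72 h, 37 °C compound treatment of KB-3-1 parental cells; CellTiter-Glo added, 10 min, luminescence read. Data corrected against DMSO-only plates and normalized before curve fitting.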
ATXN viability: viability counter-screen for ATXN expression inhibitors | Potency, µM (doses to about 56.7 µM), hits mostly cytotoxic | hit rate 0.49% among 400,000 | S2 cells (HEK-293 line with an ATXN2-luciferase reporter) viability, CellTiter-Fluor protease fluorescence, 24 h; also: nearly all actives have a fitted effect of over 40% in size
ATXN2 expr inh: ATXN2 expression inhibition | AID 1745845 | hit rate 0.72% among 360,000 | Potency, µM (highest dose often 57 µM), usual class: inhibitors | HEK-293 ATXN2-luciferase reporter, luminescence, 24 h; also: nearly all actives have a fitted effect of over 55% in size
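qHTS (up to 57 uM final) was run with 24 h compound exposure of reporter cells at 37 °C. Each well was multiplexed: SteadyGlo luminescence measured ATXN2-luciferase expression after a fluorogenic Gly-Phe-AFC viability readout (25 uM final).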
HT1080 IDH1KD tx: toxicity to HT-1080 IDH1 knockdown cells (counter line) | HT-1080 IDH1 knockdown viability, ATP luminescence, 48 h | Potency, µM (highest dose often 46.1 µM), usual class: cytotoxic | hit rate 2% among 360,000
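Using the IDH1-knockdown HT-1080 line run in the same batch and compound series as the NT line, viability after 48 h at 37 °C was determined by CellTiter-Glo luminescence and expressed as % activity.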
KB-V1 MDR tox: kills drug-selected multidrug resistant KB-V1 cells; KB-V1 MDR cells viability, CellTiter-Glo, 72 h; Potency, µM (highest dose often 46.1 µM), most hits filed as cytotoxic; hit rate 3.4% among 400,000; AID 1347076; also: nearly all actives have a fitted effect of over 60% in size
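Cytotoxicity via CellTiter-Glo luminescence after 72 h compound exposure at 37 degrees C. Cells: drug-selected KB-V1 line, DMEM phenol-red free plus 10% FBS. Compounds tested at multiple concentrations; normalized data fitted to concentration-effect curves.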
HT1080-NT tox: kills 2HG-producing HT-1080-NT fibrosarcoma cells; Potency, µM (top dose mostly 46.1 µM), hits mostly cytotoxic; HT-1080-NT fibrosarcoma viability, CellTiter-Glo ATP luminescence, 48 h; hit rate 1.6% among 360,000;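 also: NT is the 2HG producing partner of a matched IDH1 knockdown line; nearly all actives have a fitted effect of over 55% in size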
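HT-1080-NT fibrosarcoma cells (2HG-overproducing), 750 cells/well in RPMI with 5% FBS, dosed after 2 h and incubated 48 h at 37C. CellTiter-Glo luminescence normalized to DMSO and no-cell wells; concentration-response curves fitted and classed.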
Hits are given with their value; . = inactive; ? = inconclusive; / = no result shown; [ ] = dose if it differs, or a comment. Calls follow the shape of the dose curve; as a rule, active = well fitted curve in the direction sought with a large enough effect; inconclusive = small, poorly fitted or top-dose-only effect, or another doubt; inactive = no such curve, though single readings can be large; an effect the other way counts as inactive or inconclusive.

SMILES	KB-3-1 cytotox	ATXN viability	ATXN2 expr inh	HT1080 IDH1KD tx	KB-V1 MDR tox	HT1080-NT tox
COc1ccc(-n2ncc(Cl)c(Cl)c2=O)cc1	5.17µM	3.77µM	?	8.2µM	?	4.61µM
Cc1c(C(=O)NCC2(N3CCOCC3)CCCCCC2)cnn1-c1nccc(-c2ccccc2F)n1	/	.	/	/	/	/
c1ccc(-c2noc(-c3ccc4c(c3)OCO4)n2)nc1	4.61µM	.	?	2.51µM	4.11µM	1.78µM
Cc1cc(Br)ccc1OCCCCN1CCCCC1	.	.	.[11.3 µM]	?	?	21µM
C=CCNc1nc(-c2sc(NC(C)=O)nc2C)cs1	.	.	.	.	?	.
O=C(NCc1ccc(N2CCCC2=O)cc1)Nc1cccc(Cl)c1	.	.	.	.	16µM	.
COc1cc(C(=O)Oc2ccccc2/C=N/NC(=O)c2ccc(C)cc2)cc(OC)c1OC	8.2µM	?	.	?	.	?
CCOC(=O)C1=C(C)N=c2s/c(=C/c3ccc(OCC(=O)O)cc3)c(=O)n2C1c1cc(OC)c(OC)c(OC)c1 (centres undefined)	.	?	.	.	.	.
CCOC(=O)c1ccccc1NC(=O)Nc1ccc(OC)c(OC)c1	.	.	.	.	.	.
CC1CCCN(S(=O)(=O)c2ccc([N+](=O)[O-])cc2)C1 (centres undefined)	.	.	/	.	.	.
CCN(CC)C(=S)SCC(=O)c1ccc(F)cc1	?	.	.	?	18.4µM	?
COC(=O)c1sc(S(=O)(=O)NC(Cc2ccccc2)C(=O)O)c(C(=O)OC)c1C (centres undefined)	.	.	.	.	.	.
O=C(Cn1c(=O)n2nc(-c3cccc(F)c3)nc2c2ccccc21)N1CCN(c2ccc(F)cc2)CC1	.	.	.	/	.	/
Oc1cccc(NC(=S)N=Nc2c(O)[nH]c3ccc(Br)cc23)c1	?	.	.	21µM	.	?
CC(C)(C)NC(=O)CCN(/N=C/c1ccc([N+](=O)[O-])o1)C1=NS(=O)(=O)c2ccccc21	18µM	?	?	?	.	?
COc1ccc(S(=O)(=O)Nc2cccc(N(C)S(C)(=O)=O)c2)cc1C	?	.	.	.	15µM	.
CO/N=C/C(=N\Nc1ccc(C)cc1)C(=O)c1ccc(OC)cc1	5.17µM	?	.	2.91µM	4.61µM	?
O=C(COc1ccc(Cl)cc1Cl)NCc1ccco1	.	.	.	.	.	.
Cc1ncc(CO)c(/C=N/NC(=S)Nc2ccc(F)cc2)c1O	?	.	?	?	.	.
O=C(Nc1cccc(S(=O)(=O)N2CCCCC2)c1)c1ccc(OCC2CCCO2)cc1 (centres undefined)	.	/	.	.	8.2µM	.
Cc1ccc(N(CC(=O)NCCc2ccccc2)S(=O)(=O)N(C)C)cc1	.	.	.	/	.	/
CN(C)c1ccc(CCc2ccc(N)cc2)cc1	.	.	?	.	.	.
CCOc1ccc(N=C2NC(=O)S/C2=C\c2ccc(N(C)C)cc2)cc1	.	.	.	.	20.6µM	.
Cc1[nH]c2ccccc2c1C(=O)CCl	.	11.2µM	/	?	?	?
CN1CCN(CCOC2Cc3ccccc3Sc3ccc(Cl)cc32)CC1 (centres undefined)	?	.	.	.	23.1µM	.
SMILES	KB-3-1 cytotox	ATXN viability	ATXN2 expr inh	HT1080 IDH1KD tx	KB-V1 MDR tox	HT1080-NT tox
CCCCNc1c(-c2ccc(OC)c(Sc3ccc(OC)cc3)c2)nc2cnccn12	?	/	?	?	?	29µM
CN1OC[C@@H]2CN(Cc3ccc(Cl)cc3)[C@H](c3ccc(N4CCCCC4)cc3)C[C@@H]21	.	.	.	.	.	.
O=C(Nc1nccs1)c1cc(-c2ccncc2)nc2ccccc12	.	.	.	.	?	.
CCOCCc1nnc(NC(=O)C(=O)c2cc(C)n(-c3cccc(Cl)c3)c2C)s1	.	.	.	/	.	/
Cc1c(C(=O)Nc2nonc2-c2ccc(F)cc2)oc2ccc(F)cc12	18.4µM	?	28.2µM	20.6µM	?	?
COc1ccc(C(C(=O)NC2CCCCC2)N(C(=O)Cc2c[nH]c3ccccc23)c2ccccc2C)cc1OC (centres undefined)	.	?	.	.	?	.
CCCNS(=O)(=O)c1ccc(CCC(=O)Nc2cc(Cl)ccc2Oc2ccccc2)cc1	.	?	.	.	8.2µM	.
O=[N+]([O-])c1cccc(NC(=S)Nc2nc(-c3ccccc3Cl)cs2)c1	?	?	.	18µM	.	?
CCCCN(C)c1c(C)nc2ccc(C(=O)N3CCN(C(C)=O)CC3)cn12	.	.	.	.	.	.
O=C(Nc1ccccc1NC(=O)NC1CCCCC1)NC1CCCCC1	?	?	20µM	.	.	.
CN(C)CCCN(C(=O)CCc1ccccc1)c1nc2ccc(Cl)cc2s1	?	.	?	16µM	23µM	23µM
O=C(NC[C@@H]1CCCN2CCCC[C@H]12)c1cnn(-c2nccc(-c3ccco3)n2)c1C1CC1	/	.	/	/	/	/
C=CCOc1cc(Cl)ccc1C(=O)NCCN(CC)CC	/	.	.	/	/	/
Cc1onc(-c2ccccc2)c1C(=O)N/N=C/C(Br)=C/c1ccccc1	?	.	.	.	15µM	.
COc1ccc(-c2nc3cc(C)c(Br)c(C)n3c2Cc2ccc(C)cc2)cc1OC	.	.	.	.	.	.
COc1ccc(-c2ccc(C(=O)NCC3Cc4cccc(-c5nc(C)cnc5C)c4O3)o2)cc1 (centres undefined)	/	.	/	/	/	/
CCOC(=O)N1CCN(c2cc(N)c([N+](=O)[O-])cc2F)CC1	.	?	.	.	23.1µM	.
CNc1cncc(-c2cccc(C(=O)NC3CC3)c2)n1	.	.	.	.	.	.
O=C(O)c1cccc(N2C(=O)C=CC2=O)c1	.	.	/	.	.	.
O=C(NCC1CCC2(CCN(Cc3cccc4cccnc34)CC2)O1)c1ccco1 (centres undefined)	/	.	/	/	/	/
